The text below walks through data of PubChem BioAssay.

SMILES strings stand for the structures. A number with no mark means an inactive call. How the calls were made is not given here.

The test can be described thus: Pseudomonas biofilm growth suppression – PAO1 strain, BacTiter-Glo luminescence, LB-PBS, primary screen (AID 1144). As to conditions: P. aeruginosa PAO1 biofilm, 12 h, higher = more signal.
As for `O=C1[C@H]2[C@H]3[C@H](O)[C@H](O)CC(=NOC[C@@H](O)COCc4ccco4)[C@H]3CC[C@H]2C(=O)N1c1cccc(Oc2ccccc2)c1`, the z-score was -0.0166.

Turning to `CS(=O)(=O)CCOC(=O)C1=CC(CCCO)=CC(c2cccs2)N(Cc2cccc(OC(F)(F)F)c2)C=C1C(=O)OCCS(C)(=O)=O` (centres undefined), the z-score is 0.957.

For the compound `CC(CCC(=O)OC[C@H]1O[C@H](C#Cc2ccccc2)C=C[C@@H]1Oc1ccc(C)cc1)=NO[C@@H](C)c1cn([C@H](CO)Cc2ccccc2)nn1`, the z-score is -1.07.

With `COc1ccc(O[C@H]2C=C[C@@H](c3ccccc3)O[C@@H]2COC(=O)CCC(C)=NO[C@@H](C)c2cc(-c3c(C)cc(C)cc3C)no2)cc1`, the z-score was -0.587.

`CC(C)[C@@H](OCc1ccccc1)[C@H](C)C=NO[C@H](C)c1cn([C@H](CO)Cc2ccccc2)nn1`: the z-score is 0.403.

In the case of `COc1cccc([C@H]2Oc3ccc(OC)cc3C(=NOC(C)CN3CCCc4nc(C)c(C)cc43)[C@@H]2O)c1` (some centres undefined), the z-score is 1.28.

Take `O=C1C[C@@H](O)[C@@H](O)[C@@H]2[C@@H]3C(=O)N(C4CCCCC4)C(=O)[C@@H]3CC[C@H]12`: the z-score is -0.653.

Regarding `COc1ccc([Si](C)(C)[C@H]2[C@H](CC(=O)N3CCC[C@H]3CO)O[C@@]3(C(=O)N(Cc4cccc(N5C(=O)COc6ccccc65)c4)c4ccccc43)[C@@H]2C)cc1`, the z-score is -0.201.

Take `CC(C)NC(=O)[C@@]1(c2ccc([N+](=O)[O-])cc2)CC(=O)N(CC23CC4CC(CC(C4)C2)C3)[C@@H]1c1ccc(CO)cc1I`: the z-score was 0.017.
